Publication PMC7819943, “Rice protein-binding microarrays: a tool to detect cis-acting elements near promoter regions in rice”
The full ranking holds about 35,000 sequences; the median of “fluorescence intensity (a.u.)” is about 10,000, and the highest 2% start at about 52,000. Shown is part of a subset that was picked to be rich in the highest values.

These sequences were tested against T1, OsWOX13 (Oryza sativa, UniProt Q5QMM3 1-267) (assay: protein-binding microarray (RPBM); PBS, 2% BSA, 51.3 ng/ul salmon testes DNA, 50 uM zinc acetate, 200 nM TF, 25 C, 1 h; high values mean tight binding). Conditions: protein: recombinant; tags: N-terminal polyhistidine and DsRed monomer fusion (pET32a); label: CyDye5-dUTP incorporated in the synthesized complementary strand; 3' TTTTT single-stranded linker to array surface; dsDNA, one strand shown.
T1 sequence: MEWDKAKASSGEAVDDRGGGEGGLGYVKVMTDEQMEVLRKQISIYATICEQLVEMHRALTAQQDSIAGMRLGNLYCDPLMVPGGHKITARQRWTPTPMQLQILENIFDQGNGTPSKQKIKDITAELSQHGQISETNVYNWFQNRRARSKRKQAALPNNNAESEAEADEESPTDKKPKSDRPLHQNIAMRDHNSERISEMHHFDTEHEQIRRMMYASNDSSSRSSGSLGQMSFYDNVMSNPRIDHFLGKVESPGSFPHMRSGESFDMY
Method in brief: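 Transcription factors, each fused N-terminally to a polyhistidine tag and DsRed, were expressed in E. coli BL21-CodonPlus and purified on Ni–NTA. A custom Agilent array was made double-stranded by primer extension with Cy5-dUTP and blocked with 2% BSA. It was incubated with 200 nM protein in PBS, 2% BSA, salmon testes DNA and 50 µM zinc acetate at 25 °C for 1 h, then washed. The binding signal is per-feature fluorescence intensity (arbitrary units) read on an Axon 4000B scanner.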

Row | Sequence | binding signal
1 | ATTTGATTGTATATTGTACTAGTGCTACTACTACGTGGAGCGGAGTCACCTAGTGCAG | 60400 fluorescence intensity (a.u.)
2 | CTTCTTGATTGATTTATACTAACTGCGCACACACTTTATTCGGAGTCACCTAGTGCAG | 55200 fluorescence intensity (a.u.)
3 | TTCTAATTAATCACGCGTTAATGGACCGCTCCGTTTTCCGCGGAGTCACCTAGTGCAG | 42300 fluorescence intensity (a.u.)
4 | CTTATTAACATTTAATTTGGTTTCTTCCTTAATTTGTATCCGGAGTCACCTAGTGCAG | 12600 fluorescence intensity (a.u.)
5 | GGAAAATGCTCTAATGATTGTTATGGAGTTTATCTGTAATCGGAGTCACCTAGTGCAG | 5570 fluorescence intensity (a.u.)
6 | TGAAAATGATGTCAATCAAACATGAGTGGGGCCTGCTTTGCGGAGTCACCTAGTGCAG | 38500 fluorescence intensity (a.u.)
7 | AAAATAAATAAATAAATTTGGTAACATTGATTAATTAGGACGGAGTCACCTAGTGCAG | 21200 fluorescence intensity (a.u.)
8 | TATAATTGAATAAATTTTCATATTATATTTATCTTGTGTTCGGAGTCACCTAGTGCAG | 63100 fluorescence intensity (a.u.)
9 | TAAAATTAGTCAAACTTAAAGCAGTTTGATTTTGACTAAACGGAGTCACCTAGTGCAG | 3740 fluorescence intensity (a.u.)
10 | AAATTACTAATTTACCTATAATTAGTTGGACTCTAGCTCTCGGAGTCACCTAGTGCAG | 37600 fluorescence intensity (a.u.)
11 | CTAAGCTGTGATTTCTTTTCTTTATGTCACCACCTCCAAACGGAGTCACCTAGTGCAG | 3460 fluorescence intensity (a.u.)
12 | GATGATTGATGGGAATATAGAGATCCCATGTTTTCCAGCTCGGAGTCACCTAGTGCAG | 61000 fluorescence intensity (a.u.)
13 | CATTAATTAGATTGAGACAGTACTGAGATGATTGCCGCCCCGGAGTCACCTAGTGCAG | 65200 fluorescence intensity (a.u.)
14 | TTGCTAATTAATTTATGTTAATTAGTAGCTAACCTAGCTGCGGAGTCACCTAGTGCAG | 65200 fluorescence intensity (a.u.)
15 | ATGTTGATTGTCTAAAATCACAGATTTAGCACATTATCGACGGAGTCACCTAGTGCAG | 29800 fluorescence intensity (a.u.)
16 | TTGTATGAATGAGCTATTAGATTGGCTATAGATGAATTGGCGGAGTCACCTAGTGCAG | 8950 fluorescence intensity (a.u.)
17 | ACATAATTAGTTTATCTCTCCTCAAGCTGGTGCATCTCTCCGGAGTCACCTAGTGCAG | 31200 fluorescence intensity (a.u.)
18 | CCTAAATTATTCTAAAATTAAAATGTTAATGGGGAAGTATCGGAGTCACCTAGTGCAG | 19900 fluorescence intensity (a.u.)
19 | TGTGATTTATATCGTGGAAGATGATGGCTTGGCGGTATAGCGGAGTCACCTAGTGCAG | 36300 fluorescence intensity (a.u.)
20 | AAATTAAATAACATGTGATTATGGCATACTGTAAGTAGTACGGAGTCACCTAGTGCAG | 12000 fluorescence intensity (a.u.)
21 | TGGAATTTTGAGTGTGTGATTGCGTTATTACGTTGCAAGTCGGAGTCACCTAGTGCAG | 3550 fluorescence intensity (a.u.)

Row | Sequence | binding signal
22 | ATGATATAATTAATTAATTAGCGCGCGGTTCCACCTCCCGCGGAGTCACCTAGTGCAG | 60200 fluorescence intensity (a.u.)
23 | CATATCCCATTTGCCAATCACACCCTGAGAGTATGTATATCGGAGTCACCTAGTGCAG | 6560 fluorescence intensity (a.u.)
24 | ATTGAGTCAATCCACACTTTATTAGCACATTGGCCCACACCGGAGTCACCTAGTGCAG | 3510 fluorescence intensity (a.u.)
25 | ATATAGTTACCAAAATTTGACAGCAAACTAAATGTAGCCACGGAGTCACCTAGTGCAG | 7890 fluorescence intensity (a.u.)
26 | TTCCGATTGAGGAATGTTATTCACACAAGCGCAGGAGATGCGGAGTCACCTAGTGCAG | 4130 fluorescence intensity (a.u.)
27 | ATTAGATTGACTATAGATGAATTGAAGACAGTAGTGGGCTCGGAGTCACCTAGTGCAG | 49500 fluorescence intensity (a.u.)
28 | CACATGATTGATATCTCGTCACTGCTCGTAACTTCAGCCTCGGAGTCACCTAGTGCAG | 62100 fluorescence intensity (a.u.)
29 | TGTAATTGATAAATATAAATTTACTTTAGGCATGTTTGATCGGAGTCACCTAGTGCAG | 55700 fluorescence intensity (a.u.)
30 | GCTCTAATAATTGAATAATTTGATTTGTTTTATTTAAATCCGGAGTCACCTAGTGCAG | 30100 fluorescence intensity (a.u.)
31 | TATTCAAATCATTTAAGTAATTATTTATTCTTTTCATATCCGGAGTCACCTAGTGCAG | 10000 fluorescence intensity (a.u.)
32 | TTCAAATTAAGCTGCTTTAGATTATAATCTGAAGCTGGGCCGGAGTCACCTAGTGCAG | 17800 fluorescence intensity (a.u.)
33 | GCAAATGGATTGTACAACTATGGAAGGGGCAGGTTCGAGGCGGAGTCACCTAGTGCAG | 5170 fluorescence intensity (a.u.)
34 | ATAGCTAATTTTCGGTATGTTACACCATCCATCTGCCATGCGGAGTCACCTAGTGCAG | 5050 fluorescence intensity (a.u.)
35 | ATAAAGACTGTTCAATCATGATGAAGCTTTACGTAAGCGGCGGAGTCACCTAGTGCAG | 34900 fluorescence intensity (a.u.)
36 | ATTTAATGTACAATCATGCTTTTCCGTACTAAATTTTGTTCGGAGTCACCTAGTGCAG | 14800 fluorescence intensity (a.u.)
37 | CAAAACTGAGTACATTGGATTGGACCATCTAAAAGGAAATCGGAGTCACCTAGTGCAG | 4580 fluorescence intensity (a.u.)
38 | AGTCAATCAGTCAATCTGGACCGTCCACGGCAGAAGAAGTCGGAGTCACCTAGTGCAG | 30700 fluorescence intensity (a.u.)
39 | ATTATCCATTCAATCAAAACAAGCAGGACTACTAGAAAGCCGGAGTCACCTAGTGCAG | 8940 fluorescence intensity (a.u.)
40 | CACCATTATTGCCAATTATCCTTGCTTGCGTGGTAGAGTACGGAGTCACCTAGTGCAG | 26200 fluorescence intensity (a.u.)
41 | ATGATGAGATTGAGGTTGATATAGATAGCTTTGATGTTGACGGAGTCACCTAGTGCAG | 23200 fluorescence intensity (a.u.)
42 | GGTAGTACTTAATTAATCACGCGCTAATAGACCGCTCTGTCGGAGTCACCTAGTGCAG | 22600 fluorescence intensity (a.u.)
